# Screens from PubChem.
# TTR transcr act = TTR transcription activation, primary screen. hit rate 1.3% among 92,000. activation, % at 16.7 µM. SH-SY5Y TTR promoter Gaussia luciferase, luminescence; 100% = recombinant luciferase protein wells;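 active = activation above the mean of all tested compounds plus 3 SD, cut at about 9.5% in these data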;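 also: cells exposed to compounds for one day before reading; 0% = median of all test compound wells on the plate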
# HuH7 TTR inh = decreases TTR transcription in HuH7 cells in activator counter-screen | shares compounds with TTR transcr act | HuH7 TTR promoter-Gaussia luciferase reporter, luminescence | inhibition, % at 16.7 µM | hit rate 4% among 1,100 | AID 1117279;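 active = average inhibition above the solvent-only control wells' mean plus 3 SD, cut at about 15% in these data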;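 also: 0% = cells with DMSO only and 100% = cells with inhibitor control FD; inhibitors lower well luminescence so higher value means more inhibition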
# TTR act confirm = human TTR transcription activation, confirmation; shares compounds with TTR transcr act; 1,100 tested, under 10 active; SHSY5Y TTR promoter Gaussia luciferase, luminescence; 100% = purified Lucia enzyme wells, no cells; AID 1117280; activation, % at 16.7 µM;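 active = mean activation above a set limit taken from the earlier primary screen, cut at about 11% in these data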;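 also: 0% = DMSO-treated cells and 100% = recombinant Lucia luciferase without cells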
# Starred values were filed as active, the others as inactive. This is one part of a sample in which hits are shown more often than they occur.
SMILES,TTR transcr act,others
O=C(Cc1ccc2c(c1)OCO2)N1CCC(n2nc(-c3ccccc3)oc2=O)CC1,-1.0,
O=c1[nH]nc(Cc2ccc(Cl)cc2Cl)c2ccccc12,-2.4,
Cc1ccc(-c2c3c(nc4sc(C(N)=O)c(N)c24)CCCC3)o1,-0.8,
O=C(NCCNS(=O)(=O)c1ccc(C(F)(F)F)cc1)N1CCOCC1,11.7*,HuH7 TTR inh=-6.0;TTR act confirm=-0.5
Cn1nc2c(c1C(=O)N1CCCC(C(=O)c3cc(F)ccc3F)C1)CCCC2 (stereo not given),12.0*,HuH7 TTR inh=-18.9;TTR act confirm=-0.6
CCN(C[C@H]1N[C@@](Cc2ccccc2)(C(=O)OC)[C@H]2C(=O)N(Cc3ccccc3)C(=O)[C@@H]12)C(=O)c1ccccc1,-1.1,
COc1ccc(CC2CCN(c3ncnc4sccc34)CC2)cc1,-3.7,
CCCCC#CC(CC)NCc1ccc(OC)cc1OC (stereo not given),2.1,
FC(F)(F)c1ccc2nc(CNc3nc(N4CCOCC4)nc4c3ncn4-c3ccsc3)[nH]c2c1,1.7,
COC(=O)C1CN(CCO)CCS(=O)(=O)N1Cc1cccc(Cl)c1 (stereo not given),-0.4,
O=[N+]([O-])c1cccn2cc(-c3ccc(Br)cc3)nc12,10.9*,HuH7 TTR inh=5.8;TTR act confirm=-0.7
COC(=O)c1cc(COC(=O)c2nc3nc(C)cc(C)n3n2)oc1C,10.3*,HuH7 TTR inh=-11.4;TTR act confirm=-0.7
Cc1cccc(Cn2c(=O)c3c(nc4n3CCN4Cc3ccco3)n(C)c2=O)c1,0.0,
COc1cccc(Cn2cc(COC(=O)N(C)Cc3ccccc3)nn2)c1,0.2,
COC(=O)CSc1ccccc1C(=O)OC,19.1*,HuH7 TTR inh=-13.5;TTR act confirm=0.5
CN1CCC(N[C@@H](Cc2ccccc2)C(=O)NCC(c2ccccc2)c2ccccc2)(C(=O)NC2CCCCC2)CC1,-4.2,
CC(NC(=O)C1CCC1)c1ccc2c(c1)OCO2 (stereo not given),-1.5,
Cc1nc2ccccc2n1-c1ccccc1,-0.1,
COc1ccc(-c2nc(C)c(C(C)=O)n2O)cc1,-0.5,
Nc1[nH]c(C(=O)c2ccccc2)c(-c2ccc(Cl)cc2Cl)c1C(=O)c1cccs1,-0.2,
COc1ccc(NC(=O)CSc2nc3ccccc3c(=O)n2CCCN2CCOCC2)c(OC)c1,1.6,
Cc1ccccc1NC(=O)C1C2CCC(O2)C1C(=O)O (stereo not given),1.9,
CCn1c(=O)[nH]n(C/C(C)=C\c2c[n+](Cc3ccc4c(c3)OCO4)c(N)[nH]2)c1=O,0.5,
CN(C(=O)c1cccc(NC(=O)Cc2ccc(NC(=O)C3CCN(C(=O)C4CCC4)CC3)cc2)c1)C1CC1,-2.7,
COC(=O)[C@]12C[C@H](CC(=O)NCc3ccc(OC)c(OC)c3)C(=O)N(Cc3ccc(Cl)cc3Cl)C1=C[C@H](C(C)C)O[C@@H]2C1CC1,-3.8,
SMILES,TTR transcr act,others
COc1cc(NC(=O)c2ccccc2Cl)ccc1NC(=O)c1ccco1,-1.6,
O=C1CN(C(=O)c2ccccn2)c2ccccc2N1,0.1,
CCOC(=O)[C@H]1[C@H]2COc3ccc(Br)cc3[C@@H]2N2C(=O)N(c3ccc(F)cc3)C(=O)[C@@]12C,-1.9,
COC(=O)[C@]12C[C@H](CC(=O)NCC34CC5CC(CC(C5)C3)C4)C(=O)N(CCC3=CCCCC3)C1=C[C@H](C1CCCC1)O[C@@H]2C,0.7,
Cc1cccc(-c2nc(CSc3nc4c(c(=O)[nH]3)CCC4)c(C)o2)c1,0.8,
COc1ccc(C(=O)C2CCCN(C(=O)c3c4c(nn3C)CCCC4)C2)cc1F (stereo not given),2.2,
COc1ccc(CCNC(=O)c2ccc([N+](=O)[O-])cc2Cl)cc1OC,25.8*,HuH7 TTR inh=-24.1;TTR act confirm=0.6
CCOC(=O)[C@]12CCCC=C1N(Cc1ccc(OC)cc1)C(=O)[C@@H]2CC(=O)NCC12CC3CC(CC(C3)C1)C2,-0.5,
CCN1C(=O)[C@H]2[C@@H](c3ccc(OC)cc3)N[C@]3(CCCN(Cc4ccccc4)C3=O)[C@H]2C1=O,-0.4,
CC(C)(N[C@@H](Cc1c[nH]c2ccccc12)C(=O)NCCCc1ccccc1)C(=O)NCc1ccccc1,-0.6,
COc1ccccc1NC(=O)CCC(=O)c1ccc(-c2ccccc2)cc1,-2.9,
CN=C1S/C(=C/c2cc(C)n(-c3cc(C)ccc3OC)c2C)C(=O)N1C,-1.6,
C[C@@H]1Cc2cc(O)cc(O)c2C(=O)O1,-0.2,
O=C(CCn1ccc([N+](=O)[O-])n1)NC1CCCCCC1,1.5,
C=CCN1C(=O)[C@@H](CC(=O)NCc2ccc(C)o2)[C@]2(C(=O)OC)CCCCC=C12,-1.1,
CC(/C=N\NC(=O)Cn1cncn1)=C/c1ccc(C(C)C)cc1,0.1,
CNc1ccc(/C=C(\C#N)C(=O)Nc2ccccn2)cc1[N+](=O)[O-],23.0*,HuH7 TTR inh=-11.6;TTR act confirm=0.4
CCC(C)Sc1ccc([C@H]2N[C@@](CC(C)C)(C(=O)OC)[C@H]3C(=O)N(CC)C(=O)[C@@H]23)cc1 (stereo not given in full),2.7,
COc1c(O)cccc1[C@@H](O)C1CCN(CCc2ccc(F)cc2)CC1,70.1*,HuH7 TTR inh=-3.8;TTR act confirm=-0.2
c1nc(NCC2CC2)c2cc(-c3ccc4c(c3)OCO4)ccc2n1,-0.5,
COc1ccc([N+](=O)[O-])c(OC)c1C(=O)NC(=O)Nc1c(F)cc(F)cc1F,126.5*,HuH7 TTR inh=-7.0;TTR act confirm=0.0
COC(=O)[C@]12C[C@H](CC(=O)NCc3cccc4ccccc34)C(=O)N(Cc3ccc(Cl)cc3Cl)C1=C[C@H](C(C)C)O[C@@H]2C1CC1,0.5,
CC1(C)CC(=O)C2=C(C1)N=C1SCCC(=O)N1C2c1ccccc1 (stereo not given),-1.3,
CCOc1ccc(/C=N/n2nnnc2N)cc1OCC,0.2,
Cn1c(=O)c2c(nc(CN3CCc4ccccc4C3)n2Cc2ccccc2F)n(C)c1=O,0.1,
SMILES,TTR transcr act,others
O=C(NC(CC1CCCCC1)C(=O)O)c1ccccc1 (stereo not given),15.4*,HuH7 TTR inh=-7.1;TTR act confirm=-0.1
Cn1nnnc1SC1CC(=O)N(c2ccccc2)C1=O (stereo not given),1.1,
CCOCCCNC(=O)c1cc(C)nn1-c1ccccc1,-0.3,
NC(=O)C1CCN(c2nnnn2-c2ccccc2)CC1,10.2*,HuH7 TTR inh=-13.2;TTR act confirm=-0.6
CCCC1CCC2(CCCN2CCOC(=O)Nc2ccccc2OC)CC1 (stereo not given),0.7,
OCC1CCCN(C(=S)NCCc2ccccc2)C1 (stereo not given),1.8,
COc1cc(NS(=O)(=O)c2ccc(NC(=O)COc3ccc(C)cc3)cc2)nc(OC)n1,0.3,
COc1ccc(CNC(=O)CNC(=O)c2ccc(C(C)(C)C)cc2)cc1OC,13.0*,HuH7 TTR inh=-18.2;TTR act confirm=-0.2
Cn1c(=O)c2c(nc(SCC(=O)c3ccc(F)cc3)n2C)n(C)c1=O,-0.2,
CCC[C@H]1[C@@H](OC(=O)NCc2ccco2)CC[C@@]23CCCN2C(=O)CCC[C@@H]13,0.6,
CC1(c2nnnn2-c2ccc(F)cc2)CCCC(=O)N1CCc1c[nH]c2ccccc12 (stereo not given),-0.3,
Cc1ccccc1Nc1cccc2nonc12,18.2*,HuH7 TTR inh=-8.7;TTR act confirm=2.4
